Among all 4,100 compounds or so, about 1,600 (39%) were called active. About 25% were inconclusive and are not listed. Calls come from the whole dose curve; as a rule, active = well fitted inhibition curve with a large enough effect; inconclusive = small, poorly fitted or top-dose-only effect; inactive = no such curve, though single readings can be large or run the other way. Some of the results follow.
Potency is the fitted concentration of half-maximal effect.

The nature of the assay: qHTS Validation assay for Inhibitors of Plasmodium falciparum Dd2 growth in vitro. Note: nearly all actives have a fitted effect of over 70% in size. Conditions: P. falciparum Dd2 in RBCs, SYBR Green growth, 72 h; series mostly up to 28.7 µM. Summed up: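 P. falciparum Dd2-infected red blood cells (2.5% hematocrit, 0.3% parasitemia) grown 72 h at 37 °C under 5% O2 with compounds in a titration, 29 uM to 0.5 nM final. Growth read as SYBR Green-1 fluorescence after ~16 h lysis; artesunate 300 nM as positive control.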
On the technique in general: In qHTS, concentration-response curves come from the screen itself.
`c1ccc(-c2noc(-c3cncnc3NC3CCCCCC3)n2)cc1`: the Potency result was “inactive”. Take `CCCCCCCNC(=O)C1(CC2CC(c3cccc(Br)c3)=NO2)CCN(C(=O)c2cc(OCC)c(OCC)c(OCC)c2)CC1` (stereo not given): the Potency was 10.6 µM (active).

Turning to `Cc1nn(-c2cccc(Br)c2)c(C)c1[C@@H]1C=C[C@@H](NC(=O)c2cccs2)C1`, the Potency result is “inactive”. Next, `CN(c1ccccc1)c1cc(=O)c2ccnc(-c3ccncc3)c2o1`: “inactive”; `Cc1nc(N2CCCC3(CN(C)C(=O)O3)C2)cc(-n2cccn2)n1` (stereo not given): “inactive”.

In the case of `O=C(c1ccc2[nH]ncc2c1)N1CCOCC12CCN(CCCc1ccccc1)CC2`, the Potency entry was “inactive”. For the molecule `CCOC(=O)c1ccc(Nc2nc(N)c3cc(OC)c(OC)cc3n2)cc1`, the Potency was 1.88 µM (active). With `Nc1nc2[nH]cc(CCc3ccc(C(=O)N[C@@H](CCC(=O)O)C(=O)O)cc3)c2c(=O)[nH]1`, the Potency was 7.5 µM (active). With `CCc1cccc(NC(=O)N2CCc3nc4cc(-c5ccc(OC)cc5)[nH]n4c(=O)c3C2)c1` the entry was “inactive”; with `Clc1ccc(-c2nc(N3CCOCC3)nc3ccccc23)cc1`, “inactive”.

For the molecule `COc1cc(C2CC(=O)Nc3cc4c(cc32)OCCO4)cc(Br)c1OC` (stereo not given), the Potency was 5.31 µM (active).

In the case of `O=C(NCC1CCCCC1)c1cc2ccccc2cc1O`, the Potency is 9.44 µM (active). Regarding `CC1(c2ccccc2)N(Cc2ccc(O)cc2)C(=O)OC12CCN(Cc1c[nH]c3ccccc13)CC2` (stereo not given), the Potency was 5.31 µM (active). Take `CC(=O)c1c(C)nc(C)nc1NC(=O)C(C)C`: the Potency result was “inactive”. As to `Cn1c(=S)c2[nH]c(SCCN3CCCC3)nc2n(C)c1=O`, the Potency entry was “inactive”. On to `O=[N+]([O-])c1ccc(N2CCN(C(=S)NC3CCCCC3)CC2)cc1`, for which the Potency is 1.88 µM (active). On to `O=C(O)C[C@@H]1CCN(C(=O)C2CCCCC2)C[C@@H]1CCN1CCOCC1`, for which the Potency entry is “inactive”. Take `CCN1CCN(Cc2ccc(NC(=O)c3ccc(C)c(NC(=O)c4c[nH]c5cc(C(F)(F)F)ccc5c4=O)c3)cc2C(F)(F)F)CC1`: the Potency is 0.531 µM (active). For `CN(C)S(=O)(=O)N1CCC(N2C(=O)C(OCC3CC3)C23CCCCC3)CC1` (stereo not given), the Potency result is “inactive”.

For `COCCCNC(=O)C(NC(=O)c1ccc(OC)cc1)C1CCN(C(=O)c2cccc(OC)c2)CC1` (stereo not given), the Potency entry is “inactive”.

With `COc1cc2c(cc1OC)CN(C(=O)c1ccco1)CC2`, the Potency entry was “inactive”.

As for `CCC1=C(C(=O)OC)C(c2cccc(F)c2)N2C(CC(=O)NCCc3cccs3)=CSC2=N1` (stereo not given), the Potency is 9.44 µM (active). With `COc1ccc(-c2cc(-c3cccc(OC)c3OC)cn3cncc23)cc1` the figure was 6.85 µM (active); with `CCOC(=O)Cn1c(=O)c2c(nc(N3CCCCC3)n2C)n(C)c1=O`, “inactive”.

Take `O=C1CC2(CCN(CC3CCCCC3)CC2)Oc2cc(Cl)ccc21`: the Potency was 1.5 µM (active). Next, `COc1ccc(N2C(N)=NC(N)=NC23CCCC3)cc1`: “inactive”; `OC(C[n+]1ccccc1)c1ccccc1` (stereo not given): “inactive”; `CN(Cc1ccc(-n2cccn2)cc1)CC1CCN(CCc2ccc(F)cc2)CC1`: 10.6 µM (active). With `O=S(=O)(c1ccc(Cl)cc1)N1CCN(C(=S)Nc2ccccc2F)CC1` the figure was 2.37 µM (active); with `CCN(CC)CCNC(=O)c1c(O)c2cccc3c2n(c1=O)CCC3`, 10.6 µM (active); with `Cc1cc(Nc2ccccc2)nc2cc(O)ccc12`, 0.422 µM (active). With `COC(=O)[C@H](Cc1ccc(OC)cc1)NC(=O)[C@H]1CN(C(=O)c2ccc(N(C)C)cc2)CCN1C(=O)c1cccs1` the figure was 0.188 µM (active); with `Nc1cc(Cl)ccc1N1CCCC1`, “inactive”; with `Cc1ccsc1CN1CCCN(S(=O)(=O)c2ccccc2)CCC(=O)NCC1`, “inactive”. In the case of `CCc1cccc2sc(N3CCN(C(=O)c4ccc([N+](=O)[O-])o4)CC3)nc12`, the Potency is 1.06 µM (active). For the molecule `Cc1ccc(CN2COc3cc(C)c4c(oc(=O)c5ccccc54)c3C2)cc1`, the Potency was 1.33 µM (active).

In the case of `Cc1ccccc1C(=O)N1CCC2(CC1)N(c1ccccc1)C(=O)CS2(=O)=O`, the Potency result was “inactive”. In the case of `CN1CCOc2c(C(=O)NCc3cccnc3)cc(-c3cccc4[nH]ccc34)cc21`, the Potency was 8.63 µM (active). Take `Nc1ccc2oc(-c3ccc4nc[nH]c4c3)nc2c1`: the Potency was 13.3 µM (active).

In the case of `Cc1ncc2n1C(=O)N(C1CCN(Cc3ccnn3C)CC1)C2`, the Potency result is “inactive”. Regarding `COc1ccc(Nc2cnc3ccc(-c4ccc(OC)c(OC)c4)nn23)cc1`, the Potency is 1.72 µM (active). On to `CC(C)N(C)Cc1nnnn1CC(=O)N1CCC(O)(c2cccnc2)CC1`, for which the Potency result is “inactive”. Consider `CCC(Oc1ccccc1)C(=O)Nc1cc(C(F)(F)F)ccc1N1CCOCC1` (stereo not given), for which the Potency was 7.5 µM (active). Consider `COc1ccc(NC(=O)O[C@@H]2CC[C@]3(C)C(CC[C@@H](O)[C@H]3CC(=O)NCc3ccccc3OC)[C@]2(C)CO)cc1` (stereo not given in full), for which the Potency is 6.68 µM (active).

In the case of `Cc1nn2c(c1-c1ccccc1Oc1ccccc1)N(C(=O)Cc1cccc(F)c1)CCC2`, the Potency result is “inactive”. With `CC(C)COC(=O)/C(C#N)=C\c1ccc(-c2ccccc2Cl)o1`, the Potency entry was “inactive”. With `CCOCCCNC(=O)CN1C(=O)c2c(c3ccccc3n2C)C1c1ccc(OC)cc1` (stereo not given) the entry was “inactive”; with `Oc1ccc(Br)cc1-c1cc(-c2ccc(Cl)cc2)n[nH]1`, 2.66 µM (active). On to `O=C(NC1CCN(c2cnn(CC3CC3)c(=O)c2)CC1)c1ccc2c(c1)OCO2`, for which the Potency result is “inactive”. As for `COc1cccc(NC(=O)CN(C)C(=O)c2ccc(-c3ccc(Cl)cc3)o2)c1`, the Potency was 4.22 µM (active). As to `N=c1ccn(CC(=O)c2ccc(-c3ccccc3)cc2)cc1`, the Potency was 0.944 µM (active). With `CCOC(=O)C1=C(C)NC(=O)CC1c1cc(OC)c(OC)cc1Br` (stereo not given), the Potency is 5.31 µM (active). `Oc1ccccc1Nc1nc(-c2ccccc2O)nc2ccccc12`: the Potency was 0.944 µM (active). On to `CNC(=O)[C@H]1C[C@H](Oc2cccnc2)CN1S(=O)(=O)Cc1ccccc1F`, for which the Potency entry was “inactive”. Turning to `C/C(=N\NC(=O)c1cccc(Br)c1)c1ccccn1`, the Potency was 4.73 µM (active). With `Cc1csc2nc(COc3ccc(NC(=O)COc4ccccc4F)cc3)cc(=O)n12`, the Potency entry was “inactive”. For `COc1cc(Br)c(C(C)NC(=O)c2cccc(Br)c2)cc1OC` (stereo not given), the Potency was 2.11 µM (active). For `CC(=O)Nc1ccc(NC2=Nc3ccccc3N3C2=Nc2c(c(C)nn2-c2ccccc2)C3c2ccccc2)cc1` (stereo not given), the Potency was 6.68 µM (active). Regarding `Cc1nnc(-c2cc(Nc3cccc(N(C)C)c3)ccn2)n1Cc1ccccc1`, the Potency result is “inactive”. For `O=C(c1ccc2c(Cl)c3c(nc2c1)CCCC3)N1CCN(c2cccc(C(F)(F)F)c2)CC1`, the Potency result was “inactive”. With `CCc1nc2cc(N3CCC(C(=O)NCc4ccc5c(c4)OCO5)CC3)cnc2nc1CC`, the Potency entry is “inactive”. With `CC(=O)C1=C(c2ccc(Cl)c(Cl)c2)N(C(C)=O)n2cnnc2S1` the figure was 3.76 µM (active); with `COc1cc2nc(Nc3ccc(C)c(C)c3)nc(N)c2cc1OC`, 0.75 µM (active).

For the molecule `Cc1ccc(O)c(CN2CCCC(c3nc(CC(C)C)no3)C2)c1` (stereo not given), the Potency was 9.44 µM (active).

As to `CC(C)(C)c1ccc(CN(Cc2ccccc2)C(c2ccccn2)c2nnnn2C(C)(C)C)cc1` (stereo not given), the Potency is 4.73 µM (active). Next, `Oc1cc(Nc2ccccc2)cc2cccnc12`: 6.68 µM (active); `O=C1CC(c2ccccc2)N(Cc2ccncc2)CCCN(S(=O)(=O)c2cccc(F)c2)CCN1` (stereo not given): 4.73 µM (active); `Cc1ccccc1OCC(O)CN(Cc1ccccc1O)C1CCCCC1` (stereo not given): 0.119 µM (active). As for `O=C(CSc1ncn[nH]1)Nc1ccnc2ccccc12`, the Potency entry is “inactive”. With `Cn1nc(C(F)(F)F)c(Cl)c1C(=O)N[C@@H]1CCNC[C@H]1O` the entry was “inactive”; with `CC(C(=O)N1CCCC1)N1CCN(S(=O)(=O)c2ccc(C(C)(C)C)cc2)CC1` (stereo not given), 3.35 µM (active). Regarding `Cc1ccc(CN2CCCN(Cc3ccncc3)C(c3ccccc3)CC(=O)NCC2)s1` (stereo not given), the Potency is 2.66 µM (active). `CC(C)(C)C1CCC2(CC1)NC(=O)N(CC(=O)NC1CCCCC1)C2=O` (stereo not given): the Potency result is “inactive”.

In the case of `CCC(C)c1ccc(N(C(=O)c2ccco2)C(C(=O)NC2CCCC2)c2cccnc2)cc1` (stereo not given), the Potency is 6.68 µM (active). With `CCCC(=O)N=C1SC2CS(=O)(=O)CC2N1c1ccc(CC)cc1` (stereo not given), the Potency entry was “inactive”. In the case of `O=C(CCn1c(=O)c2cccn2c2cccnc21)NCc1ccc(F)cc1`, the Potency entry was “inactive”. For `c1ccc(-c2nc(N3CCCCCC3)c3ccccc3n2)nc1`, the Potency was 1.68 µM (active). For the molecule `COc1ccccc1-c1nnc2n1C(C(=O)NCCc1ccc(Cl)cc1)CC2` (stereo not given), the Potency was 3.35 µM (active). `Cc1cn2nc(C(=O)NCc3ccccc3F)cc2c(N(C)Cc2ccccc2)n1`: the Potency entry was “inactive”. For `Cc1cccc(C)c1-c1nc(C(=O)NCc2ccc(F)cc2)n2ccccc12`, the Potency result was “inactive”.

For `Cc1ccc(-n2ncc(C(=O)N3CCN(c4cc(Cl)ccc4C)CC3)c2C2CCN(C(=O)OC(C)(C)C)CC2)cc1`, the Potency was 8.41 µM (active). As for `CCOC(=O)c1[nH]c(Cc2[nH]c(C(=O)OCC)c(C)c2CCC(=O)OC)c(CCC(=O)OC)c1C`, the Potency is 5.31 µM (active). In the case of `O=C(Nc1ccc(-c2csc(Nc3ccccc3)n2)cc1)c1cc([N+](=O)[O-])cc(C(F)(F)F)c1`, the Potency is 2.11 µM (active). As for `O=C1Nc2ccc(-c3cccc(C(F)(F)F)c3)cc2C(=O)N2CCN(C(=O)c3ccccc3)C[C@H]12`, the Potency entry is “inactive”. For `CCOC(=O)CC(=O)CSc1ccc2nnc(-c3ccccc3)n2n1`, the Potency entry is “inactive”.

`Cc1ccc(Nc2nc3nonc3nc2Nc2cccc(C(F)(F)F)c2)cc1Cl`: the Potency is 2.11 µM (active).

In the case of `COc1cccc(CN2CCCN(Cc3ccncc3)C(c3ccccc3)CC(=O)NCC2)c1` (stereo not given), the Potency was 7.5 µM (active). As for `COc1ccc(NC(=O)c2nnn(Cc3ccccc3C)c2N)c(OC)c1`, the Potency result is “inactive”. Next, `CN(C)C(=O)c1ccc(OC2CCN(C(=O)c3cccs3)CC2)nc1`: “inactive”; `Cc1cnc(CC2CCCN(S(=O)(=O)c3ccccc3)C2)n1CC1CC1` (stereo not given): 6.68 µM (active).

The record behind these values is PubChem BioAssay AID1347416 (National Center for Advancing Translational Sciences (NCATS), 2020).
